How the values were obtained:
Settings in all cases: concentration: 1 μM,replicates: in singlicate; n = 1
[1] = system: JAK1(JH2domain-pseudokinase)
[2] = system: JAK2(JH1domain-catalytic)
[3] = system: JAK3(JH1domain-catalytic)
JNK1 = system: T1, JNK1
T1 construct: gene MAPK8

JNK2 = system: T2, JNK2
T2 construct: gene MAPK9

JNK3 = system: T3, JNK3
T3 construct: gene MAPK10

KIT-autoinhibited = system: KIT-autoinhibited
KIT = system: KIT
LATS1 = system: LATS1
LATS2 = system: LATS2
LCK = system: LCK
LIMK1 = system: LIMK1
LIMK2 = system: LIMK2
LKB1 = system: T4, LKB1
T4 construct: gene STK11

LOK = system: T5, LOK
T5 construct: gene STK10

LRRK2 = system: LRRK2
LTK = system: LTK
LYN = system: LYN
LZK = system: T6, LZK
T6 construct: gene MAP3K13

MAK = system: MAK
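Note: KINOMEscan kinase panel screen.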

| SMILES | %Inh [1] | %Inh [2] | %Inh [3] | %Inh (JNK1) | %Inh (JNK2) | %Inh (JNK3) | %Inh (KIT-autoinhibited) | %Inh (KIT) | %Inh (LATS1) | %Inh (LATS2) | %Inh (LCK) | %Inh (LIMK1) | %Inh (LIMK2) | %Inh (LKB1) | %Inh (LOK) | %Inh (LRRK2) | %Inh (LTK) | %Inh (LYN) | %Inh (LZK) | %Inh (MAK) |
| --- | --- | --- | --- | --- | --- | --- | --- | --- | --- | --- | --- | --- | --- | --- | --- | --- | --- | --- | --- | --- |
| Cc1cccc2c(-c3ccncc3)c(-c3ccc(F)cc3)nn12.Cl [GW461487] | 19% | 0% | 0% | 48% | 90% | 94% | 0% | 4% | 0% | 13% | 19% | 0% | 4% | 4% | 0% | 26% | 100% | 0% | 5% | 26% |
| COC(=O)c1cccc(NC(=O)NC2CCN(c3ccnc(Nc4cc(OC)c(OC)c(OC)c4)n3)C2)c1 (centres unmarked) [GSK1379767] | 13% | 82% | 0% | 16% | 20% | 28% | 0% | 77% | 0% | 17% | 7% | 0% | 35% | 0% | 45% | 0% | 83% | 0% | 54% | 36% |
| O=C(Nc1n[nH]c2cc(-c3ccco3)ccc12)C1CC1 [SB-737447] | 63% | 27% | 30% | 38% | 17% | 32% | 7% | 23% | 0% | 10% | 3% | 0% | 0% | 0% | 3% | 0% | 0% | 0% | 0% | 4% |
| CCN1CCN(CCCC(=O)Nc2n[nH]c3nc(-c4ccc(O)cc4)c(Br)cc23)CC1 [SB-731579] | 0% | 80% | 87% | 55% | 38% | 34% | 15% | 31% | 0% | 0% | 66% | 0% | 0% | 23% | 13% | 0% | 20% | 0% | 0% | 35% |
| O=c1[nH]cc(-c2ccc(O)cc2)c2sc(-c3ccncc3)cc12 [GSK1033723] | 0% | 33% | 51% | 0% | 0% | 0% | 0% | 27% | 0% | 24% | 7% | 0% | 23% | 13% | 0% | 0% | 0% | 0% | 4% | 31% |
| Cc1ccn2nc(-c3ccc(F)cc3)c(-c3ccncc3)c2c1.Cl [GW457859] | 75% | 50% | 0% | 43% | 91.4% | 93.4% | 0% | 26% | 2% | 0% | 12% | 0% | 0% | 10% | 0% | 0% | 0% | 0% | 44% | 17% |
| COc1cc2c(Nc3ccc(NC(=O)c4ccccc4)cc3)ncnc2cc1OCCCN1CCOCC1 [GSK301329] | 0% | 0% | 0% | 0% | 19% | 12% | 41% | 99.1% | 0% | 0% | 87% | 3% | 0% | 0% | 77% | 33% | 27% | 52% | 55% | 0% |
| Cc1nnc(-c2ccc3occ(-c4ccc(S(C)=O)cc4)c3n2)o1 (centres unmarked) | 0% | 0% | 0% | 0% | 0% | 0% | 0% | 0% | 0% | 0% | 0% | 0% | 0% | 3% | 0% | 0% | 0% | 0% | 0% | 0% |
| Cn1ccc2ncnc(Oc3ccc(NC(=O)Nc4cccc(C(F)(F)F)c4)c(Cl)c3)c21 | 45% | 11% | 25% | 9% | 0% | 0% | 37% | 100% | 9% | 0% | 79% | 0% | 0% | 11% | 99.9% | 0% | 56% | 63% | 0% | 28% |
| CCn1c(-c2nonc2N)nc2cncc(CNC3CCNCC3)c21.Cl [SB-747651] | 0% | 19% | 0% | 25% | 6% | 3% | 0% | 0% | 0% | 53% | 0% | 14% | 13% | 0% | 0% | 43% | 25% | 0% | 8% | 29% |

— PMC5540273 (PLoS ONE, 2017)
